PLK1 PBD inh: blocks phosphopeptide binding to human PLK1 polo-box domain | P53350 | Plk1 PBD binding of FITC phosphopeptide, fluorescence polarization | Potency, µM, inactives show max response, negative = inhibition, usual class: inhibitors | 2.8% of 360,000 active; note: potency is the fitted concentration of half-maximal effect; series mostly up to about 57 µM; nearly all actives have a fitted effect of over 65% in size
CCT modulator: changes cytosolic chaperonin activity. purified chaperonin ATPase assay, HTRF ADP detection, 30 min. activity change, % (concentration not given with the values), hits read low. 0.3% of 360,000 active. AID 651819; in the data active = activity change below about -30%
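ATPase activity: ADP formed was measured by HTRF Transcreener (665/615 nm ratio) after 30 min at 37 deg C with 10 uM ATP. Compounds screened at one 76 uM concentration against 40 or 20 nM TRiC in Tris pH 7.4/KCl/MgCl2/DTT buffer.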
Mm-Cpn inhibitor: inhibitors of Methanococcus maripaludis chaperonin TRiC (MmCpn); purified Mm-Cpn ATPase, ADP Transcreener TR-FRET; Potency, µM (highest dose often 76.9 µM), inactives show at the top dose activity, negative = inhibition, actives largely listed as inhibitors; 0.031% of 330,000 active; AID 504842; note: potency is the fitted concentration of half-maximal effect; nearly all actives have a fitted effect of over 80% in size
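Inhibition of chaperonin ATP hydrolysis is measured as reduced ADP production, detected by competitive TR-FRET in which signal falls with ADP. Final enzyme 25 nM and ATP 10 uM, reacted 30 min at 37°C.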
VDR inh: blocks the human vitamin D receptor; Potency, µM, for the others: max response, negative = inhibition, hits mostly inhibitors; VDR-SRC2-3 peptide fluorescence polarization, 2 h; 0.93% of 400,000 active; AID 504847; note: potency is the fitted concentration of half-maximal effect
Target sequence (P11473 whole entry, looked up): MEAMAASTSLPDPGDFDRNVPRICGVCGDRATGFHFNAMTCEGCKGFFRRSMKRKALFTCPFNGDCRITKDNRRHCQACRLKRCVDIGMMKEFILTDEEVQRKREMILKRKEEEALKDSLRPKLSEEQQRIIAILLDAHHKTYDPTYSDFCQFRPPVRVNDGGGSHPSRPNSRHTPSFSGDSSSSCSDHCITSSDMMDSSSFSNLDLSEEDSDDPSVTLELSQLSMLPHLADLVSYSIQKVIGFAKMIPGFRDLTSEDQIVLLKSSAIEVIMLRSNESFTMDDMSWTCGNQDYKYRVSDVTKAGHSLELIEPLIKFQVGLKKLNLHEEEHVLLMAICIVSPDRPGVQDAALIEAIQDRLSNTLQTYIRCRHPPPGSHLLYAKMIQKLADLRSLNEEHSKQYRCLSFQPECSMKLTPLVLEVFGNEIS
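Compounds are added to VDR with labelled SRC2-3 coactivator peptide and held 2 h at room temperature. Inhibition of the VDR–peptide interaction is then read as a change in fluorescence polarization.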
Sfp inh: blocks B. subtilis Sfp PPTase activity. Q9F4F7. 3.5% of 310,000 active. Potency, µM, without a hit: largest response in the series, negative = inhibition, hits mostly inhibitors. AID 1490. Biochemical Sfp PPTase activity, qHTS;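 note: the enzyme is Sfp with the accession as filed and its product quenches rhodamine fluorescence; potency is the fitted concentration of half-maximal effect; 0% = enzyme reaction without inhibitor and -100% = no enzyme wells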
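Reaction rates are the 30-min fluorescence difference (ex 525, em 598 nm) in wells containing 15 nM Sfp, 5 uM rhodamine-CoA and 12.5 uM BHQ-2-YbbR at pH 7.6 with 10 mM MgCl2.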
G9a block: G9a (human) methyltransferase inhibition; G9a H3K9 monomethylation, AlphaScreen, 2 h; Potency, µM (top dose mostly 102 µM), without a hit: at the highest dose activity, negative = inhibition, usual class: inhibitors; 8.8% of 350,000 active; note: potency is the fitted concentration of half-maximal effect; nearly all actives have a fitted effect of over 75% in size
Target sequence (Q96KQ7 913-1193 limits assumed): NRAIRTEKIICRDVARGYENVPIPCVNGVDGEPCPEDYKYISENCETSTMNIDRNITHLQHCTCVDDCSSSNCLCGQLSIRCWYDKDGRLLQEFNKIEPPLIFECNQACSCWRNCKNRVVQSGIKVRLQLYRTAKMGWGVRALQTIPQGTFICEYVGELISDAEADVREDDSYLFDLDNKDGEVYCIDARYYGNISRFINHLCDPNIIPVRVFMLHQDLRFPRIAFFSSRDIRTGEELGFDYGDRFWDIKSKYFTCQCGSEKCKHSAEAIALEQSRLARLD
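Signal arises when biotinylated H3K9 peptide, once monomethylated, bridges streptavidin donor and antibody-captured acceptor beads. Enzyme at 20 nM was preincubated 15 min with test compounds; peptide 500 nM and SAM 20 uM then reacted for 2 h.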
Active calls of the source: *; ? = inconclusive; / = no result shown; [ ] = remark or other dose. Hits are enriched below; roughly 10% of the tested compounds scored in any of these assays. Unless noted, calls come from the whole dose curve; as a rule, active = well fitted curve in the direction sought with a large enough effect; inconclusive = small, poorly fitted or top-dose-only effect, or another doubt; inactive = no such curve, though single readings can be large; an effect the other way counts as inactive or inconclusive. Unless noted, % is set by controls: 0 for no effect and ±100 for the full control effect.

SMILES | PLK1 PBD inh | CCT modulator | Mm-Cpn inhibitor | VDR inh | Sfp inh | G9a block
CC(O)CN(CCC(N)=O)CCC(N)=O (stereo not drawn) | -6% | 0 | -2% | 13% | -14% | 35µM*
CCN(CC)S(=O)(=O)c1ccc2c(c1)nc(SCc1nc3ccsc3c(=O)[nH]1)n2CC | -13% | -2 | 0% | -25% | ? | 35µM*
CNC(=S)NNC(=O)c1ccccc1Br | -9% | -4 | 1% | -9% | -21% | ?
Cc1cc(NC(=O)CSc2cc(Cl)ccc2Cl)n(-c2ccccc2)n1 | -2% | -6 | 1% | 2% | 8% | 59%[59 µM]
COc1ccc(-n2c(C)cc(C(=O)COC(=O)Cn3cnc4ccccc43)c2C)cc1 | -1% | 1 | 1% | 4% | -13% | 16µM*
S=c1[nH]nc(C2CCCCC2)n1/N=C/c1ccc(Cl)cc1 | 30µM* | 2 | 4% | -10% | ? | 40µM*
Cc1c(C(=O)N(Cc2ccc(N(C)C)cc2)C2CCS(=O)(=O)C2)oc2ccccc12 (stereo not drawn) | 6% | 1 | 0% | -5% | -10% | 13µM*
CCCC(=O)Nc1nnc(SCc2cc(=O)c3cc(C)ccc3[nH]2)s1 | / | / | / | 0% | / | 5%[59 µM]
COc1ccccc1CNC(=O)CN1C(=O)CSc2ccc(S(=O)(=O)N(C)C)cc21 | / | / | / | 11% | / | 6%[59 µM]
CC1(c2ccc(OC(F)F)cc2)NC(=O)N(CC(=O)Nc2ccc(N3CCCCC3)cc2)C1=O (stereo not drawn) | -9% | -5 | -3% | -7% | / | 7.1µM*
Cc1cc(SCC(=O)OCC(=O)NC(C)c2ccccc2)c(C)cc1Br (stereo not drawn) | -2% | 0 | 1% | -10% | 10% | 53%[59 µM]
Cc1cc(C(=O)Nc2cccc3c2O[C@@H](CN(C)S(C)(=O)=O)[C@H](C)CN([C@@H](C)CO)C3=O)n(C)n1 | -16% | -32* | -1% | -8% | / | /
CCOC(=O)Cn1c(=O)n(C2CCCCC2)c2nc(-c3cccc(C)c3)nc(C(N)=O)c21 | / | / | / | 12% | / | -3%[59 µM]
COc1ccc(OCc2ccc(-c3nc(C#N)c(N4CCCCC4)o3)o2)cc1 | / | / | / | 1% | / | 2.2µM*
CCCCC#CC1C=CC(Oc2cc(OC)c(OC)c(OC)c2)C(COC(=O)OCC)O1 (stereo not drawn) | / | / | / | / | -15% | /
COc1ccc(NC(=S)NNC(=O)c2nnn(-c3ccccc3)c2C)cc1 | -4% | -2 | 1% | -26% | 10% | 11µM*
COc1ccc(NC(=S)N/N=C/c2cccn2Cc2ccc(F)cc2Cl)cc1 | -5% | -2 | 1% | -15% | -6% | 22µM*
COc1ccc(C)cc1NC(=O)C(=O)NCC(c1cccnc1)N1CCN(c2ccccc2F)CC1 (stereo not drawn) | / | / | / | 10% | / | 1%[59 µM]
CC(=O)N(/C=C1\SC(=S)N(c2ccccc2)C1=O)c1ccccc1 | -2% | 0 | 0% | -1% | -9% | ?
COc1ccc(N2CCN(C(=O)c3cnc(N4CCOCC4)c4ccccc34)CC2)cc1 | / | / | / | 10% | / | ?
COc1cccc(-c2cc(C(=O)NCc3ccccc3)no2)c1 | / | / | / | -7% | / | -4%[59 µM]
CN(C)Cc1ccccc1-c1nccc(NCc2cccs2)n1 | / | / | / | 10% | -4% | /
Cc1ccc(S(=O)(=O)NCc2n[nH]c(=S)n2C)cc1 | -8% | -4 | 1% | -4% | -10% | 32µM*
COc1ccc(NC(=O)c2c(NC(=O)C(F)(F)F)sc3c2CCCCC3)cc1 | / | / | / | 0% | / | ?
COc1cc(CN2CC(=O)N(c3cc(Cl)ccc3C)C2=S)cc(OC)c1OC | 15µM* | 0 | 0% | ? | -5% | ?
SMILES | PLK1 PBD inh | CCT modulator | Mm-Cpn inhibitor | VDR inh | Sfp inh | G9a block
COc1cc(/C=C(\C#N)C(=O)c2ccc(O)c(O)c2)cc(I)c1O | 40% | 1 | -24% | ? | / | 2.2µM*
Cc1c(Cl)cccc1NC(=O)CN1C(=O)CCn2nc(-c3cccn3C)cc21 | / | / | / | 19% | / | ?
CCN(Cc1ccccc1)Cc1c(O)ccc2c(=O)c(-c3ccccc3Cl)c(C(F)(F)F)oc12 | / | / | / | 24% | / | 0%[59 µM]
CCCCn1nc(NC(=O)c2cccc(Cl)c2)c2cc3ccc(C)cc3nc21 | / | / | / | 7% | / | 1%[59 µM]
C/C(=N\N(c1ccccc1)c1ccccc1)c1ccco1 | -14% | -3 | 3% | -1% | 0% | 35µM*
CCN=c1scc(C)n1/N=C/c1ccc(O)c(O)c1O | 6.7µM* | 1 | -10% | -12% | 8.9µM* | 5µM*
O=C(Cn1c(C(F)(F)F)nc2ccccc21)Oc1cccc(C(F)(F)F)c1 | -6% | -1 | 2% | -2% | 79µM* | -1%[59 µM]
O=S(=O)(c1ccc(NC(=S)Nc2ccccc2)cc1)N1CCOCC1 | -19% | -1 | -1% | -13% | -21% | 79µM*
COc1ccc(S(=O)(=O)Nc2ccccc2)cc1 | -3% | -4 | / | 5% | / | /
COc1ccccc1NC(=O)C1=C(C)Nc2nc(CCCO)nn2C1c1cccnc1 (stereo not drawn) | -4% | -3 | -1% | 0% | -10% | 50µM*
COc1ccc(NC(=O)CN2c3cccc4cccc(c34)S2(=O)=O)cc1OC | ? | 0 | / | / | / | /
Cc1ccc(NC(=O)c2cc(S(=O)(=O)NC3CCCCCC3)ccc2F)cc1F | / | / | / | 1% | / | 10%[59 µM]
O=c1cnc2cncnc2n1Cc1ccccc1Cl | / | / | / | 40µM* | 13% | 7%[0.501 µM]
COc1ccc(C(=O)OCC2CC(c3ccccc3)=NO2)cc1OC (stereo not drawn) | 11µM* | -3 | -17% | ? | -5% | 2%
COc1cc(/C=C/C(=O)OCC(=O)c2ccc3c(c2)NC(=O)CO3)ccc1OC(F)F | 19µM* | 1 | -2% | ? | / | ?
CCCC1=C/C(=C/c2ccc(-c3ccccc3OC)o2)C(=O)O1 | ? | 0 | -2% | -13% | ? | 28µM*
c1ccc(-c2csc(Nc3ncccn3)n2)cc1 | 0% | 1 | 2% | 11% | 20% | -1%[59 µM]
COc1ccc(OC)c(-c2cc(C(=O)Nc3ccc(C)c(C)c3)no2)c1 | / | / | / | -3% | / | 11%[59 µM]
c1ccc(-c2ccc(CN3CCN(c4ncccn4)CC3)cc2)cc1 | -4% | -3 | -2% | -6% | ? | 2.8µM*
CCOc1ccc(CNCc2c(C(=O)O)c(C)n(Cc3c(F)cccc3Cl)c2C)cc1OC | / | / | / | 17% | / | -25%[59 µM]
O=S(=O)(c1ccc2nc(Nc3ccc(Br)cc3F)ccc2c1)N1CCCC1 | / | / | / | 19% | / | -9%[59 µM]
Nc1nnnn1CC(=O)N/N=C/c1ccccn1 | 1% | -1 | -5% | -7% | 35µM* | 9%
